Several values for one entry are separate records, joined by “and”; a condition that tells them apart may be missing. Equal entries are not always repeated. Compounds without any hit were thinned out: in the full panel of roughly 79,000, 15% have a hit. Activity calls are given as the source filed them. No stated cut-off is given here; in the data, active means growth inhibition above about 70%; inactive means the rest.
Key:
[1] = NCI Yeast Anticancer Drug Screen. Data for the wt1 strain (AID 149);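 further: 0% = growth of vehicle-treated wt1 cultures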; details: S. cerevisiae wt1 strain (SPY 50644) growth inhibition, stronger effect = higher value
Outline: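 Each compound is tested on wt1 yeast and the loss of growth versus vehicle gives the inhibition value.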

[2] = NCI Yeast Anticancer Drug Screen. Data for the rad50EPP+ strain (AID 151);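 further: 0% = growth of vehicle-treated control cultures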; details: S. cerevisiae rad50 mutant strain, stronger effect = higher value
Outline: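 Yeast strain carrying rad50 alteration (rad50EPP+) exposed to compounds; growth inhibition measured relative to vehicle-treated controls.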

[3] = NCI Yeast Anticancer Drug Screen. Data for the mgt1 strain (AID 153); details: S. cerevisiae mgt1 mutant growth inhibition, stronger effect = higher value
Outline: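 Yeast mgt1 strain (DNA repair/cell-cycle alteration panel) exposed to compounds; growth inhibition measured relative to vehicle-treated controls.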

[4] = NCI Yeast Anticancer Drug Screen. Data for the rad50 strain (AID 155);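 further: 0% = growth of vehicle-only cultures of the same strain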; details: S. cerevisiae rad50 strain growth inhibition, stronger effect = higher value
Outline: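 Vehicle-treated cultures provide the reference for the growth inhibition reported for compound-exposed, repair-deficient yeast.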

[5] = NCI Yeast Anticancer Drug Screen. Data for the mec2-1 strain (AID 157); details: S. cerevisiae mec2-1 strain, stronger effect = higher value
Outline: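 mec2-1 yeast strain, carrying an alteration in DNA damage repair or cell cycle control, was exposed to compounds; growth inhibition was measured relative to vehicle-treated controls.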

[6] = NCI Yeast Anticancer Drug Screen. Data for the rad14 strain (AID 159);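 further: 0% = growth of vehicle-treated control cultures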; details: S. cerevisiae rad14 strain growth inhibition, stronger effect = higher value
Outline: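 Inhibition of growth is reported for a repair-deficient yeast mutant following compound treatment, calculated relative to cultures that received vehicle.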

[7] = NCI Yeast Anticancer Drug Screen. Data for the sgs1 mgt1 strain (AID 161);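 further: 0% = growth of cultures given vehicle only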; details: S. cerevisiae sgs1 mgt1 strain, stronger effect = higher value
Outline: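 Growth of a repair-deficient yeast mutant was monitored after compound treatment and expressed as inhibition relative to vehicle-treated cultures.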

[8] = NCI Yeast Anticancer Drug Screen. Data for the CLN2oe strain (AID 163);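 further: 0% = growth of vehicle-only control cultures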; details: S. cerevisiae CLN2oe strain, stronger effect = higher value
Outline: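 Yeast cells carrying a defined cell-cycle control alteration were exposed to test compounds. Growth inhibition was scored against vehicle-treated control cultures.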

[9] = NCI Yeast Anticancer Drug Screen. Data for the cln2 rad14 strain (AID 165);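 further: 0% = growth equal to vehicle treated cultures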; details: S. cerevisiae cln2 rad14 strain, stronger effect = higher value
Outline: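 Yeast carrying cln2 and rad14 alterations (cell cycle control and DNA damage repair) were exposed to compounds. Growth inhibition was measured against vehicle-treated controls.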

[10] = NCI Yeast Anticancer Drug Screen. Data for the bub3 strain (AID 167); details: S. cerevisiae bub3 mutant strain, stronger effect = higher value
Outline: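 Mutant yeast screening strain plus compound; vehicle-treated cultures serve as the 0% inhibition reference.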

[11] = NCI Yeast Anticancer Drug Screen. Data for the wt2 strain (AID 169); details: S. cerevisiae wt2 strain growth inhibition, stronger effect = higher value
Outline: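 Yeast cells were exposed to test compounds, and growth inhibition was measured relative to vehicle-treated controls.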

[12] = NCI Yeast Anticancer Drug Screen. Data for the mlh1 strain (AID 171);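 further: 0% = growth of vehicle-treated control cultures of the same strain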; details: S. cerevisiae mlh1 strain growth inhibition, stronger effect = higher value
Outline: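 Yeast carrying a defined genetic alteration in DNA damage repair or cell cycle control were exposed to test compounds. Growth inhibition was measured relative to vehicle-treated controls.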

[13] = NCI Yeast Anticancer Drug Screen. Data for the sgs1 strain (AID 173);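 further: 0% = growth of vehicle-only control cultures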; details: S. cerevisiae sgs1 mutant, stronger effect = higher value
Outline: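 Yeast mutant strains carrying defined defects in DNA damage repair or cell cycle control were exposed to test compounds. Growth inhibition was scored against vehicle-treated controls.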

[14] = NCI Yeast Anticancer Drug Screen. Data for the mlh1 rad18 strain (AID 175); details: S. cerevisiae mlh1 rad18 strain growth inhibition, stronger effect = higher value
Outline: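 Growth inhibition of the yeast strain was measured after compound exposure and expressed relative to vehicle-treated controls. The strain carries defined defects in DNA damage repair.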

[15] = NCI Yeast Anticancer Drug Screen. Data for the rad18 strain (AID 177); details: S. cerevisiae rad18 mutant growth inhibition, stronger effect = higher value
Outline: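 Yeast carrying a defined DNA damage repair alteration were exposed to compounds. Growth inhibition was expressed relative to vehicle-treated controls.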

[16] = at 5.0 µM (retest, dose inferred, filed as 0.5)
[17] = at 50.0 µM (retest, dose inferred, filed as 5.0)

Measured: growth inhibition

c1cc2ccc3cc4ncccc4c4ccc(c1)c2c34
active: [1]; at 100.0 µM 75% | [2]; at 11.0 µM 73% | [2]; at 33.0 µM 92% | [2]; at 100.0 µM 92% | [3]; at 33.0 µM 76% | [3]; at 100.0 µM 84% | [4]; [16] 74% | [4]; at 11.0 µM 70% | [4]; at 33.0 µM 93% | [4]; [17] 96% | [4]; at 50.0 µM 97.9% | [4]; at 100.0 µM 93% | [5]; [17] 97% | [5]; at 50.0 µM 97.5% | [5]; at 100.0 µM 82% | [6]; at 100.0 µM 79% | [7]; [17] 93% | [7]; at 50.0 µM 98.2% | [9]; [17] 90% | [9]; at 50.0 µM 92.3% | [10]; at 33.0 µM 84% | [10]; [17] 96% | [10]; at 50.0 µM 98.9% | [10]; at 100.0 µM 90% | [11]; at 100.0 µM 85% | [12]; at 33.0 µM 83% | [12]; at 100.0 µM 88% | [13]; at 33.0 µM 83% | [13]; at 100.0 µM 85% | [14]; [17] 97% | [14]; at 50.0 µM 97.8% | [15]; at 33.0 µM 87% | [15]; at 100.0 µM 90%
inactive: [1]; at 1.2 µM -2% | [1]; at 3.7 µM 3% | [1]; at 11.0 µM 9% | [1]; at 33.0 µM 54% | [2]; at 1.2 µM 8% | [2]; at 3.7 µM 35% | [3]; at 1.2 µM -2% | [3]; at 3.7 µM -1% | [3]; at 11.0 µM 11% | [4]; at 1.2 µM 2% | [4]; at 3.7 µM 13% | [5]; at 1.2 µM -2% | [5]; at 3.7 µM 1% | [5]; [16] 23% | [5]; at 11.0 µM 13% | [5]; at 33.0 µM 65% | [6]; at 1.2 µM 1% | [6]; at 3.7 µM 7% | [6]; at 11.0 µM 20% | [6]; at 33.0 µM 68% | [7]; [16] 34% | [8]; at 1.2 µM -3% | [8]; at 3.7 µM -3% | [8]; at 11.0 µM 1% | [8]; at 33.0 µM 21% | [8]; at 100.0 µM 65% | [9]; [16] 15% | [10]; at 1.2 µM -2% | [10]; at 3.7 µM 1% | [10]; [16] 27% | [10]; at 11.0 µM 36% | [11]; at 1.2 µM 0% | [11]; at 3.7 µM 0% | [11]; at 11.0 µM 15% | [11]; at 33.0 µM 53% | [12]; at 1.2 µM -2% | [12]; at 3.7 µM 0% | [12]; at 11.0 µM 22% | [13]; at 1.2 µM -2% | [13]; at 3.7 µM 0% | [13]; at 11.0 µM 25% | [14]; [16] 32% | [15]; at 1.2 µM 4% | [15]; at 3.7 µM 7% | [15]; at 11.0 µM 35%

COc1ccc2[nH]c3c(C)c4cc[n+](C)cc4c(C)c3c2c1
inactive: [1]; at 1.2 µM 18% and 15% | [1]; at 3.7 µM 45% and 16% | [1]; at 11.0 µM 45% and 26% | [1]; at 33.0 µM 43% and 41% | [1]; at 100.0 µM 43% and 63% | [2]; at 1.2 µM 39% and 24% | [2]; at 3.7 µM 64% and 62% | [3]; at 1.2 µM 15% and 2% | [3]; at 3.7 µM 28% and 12% | [3]; at 11.0 µM 26% and 24% | [3]; at 33.0 µM 38% and 29% | [3]; at 100.0 µM 39% and 55% | [4]; at 1.2 µM 22% and 7% | [4]; at 3.7 µM 35% and 34% | [4]; [16] 29% and 31% | [4]; at 11.0 µM 60% | [4]; at 50.0 µM 31.6% and 64.8% | [5]; at 1.2 µM 15% and 23% | [5]; at 3.7 µM 45% and 18% | [5]; [16] 9% and 3% | [5]; at 11.0 µM 53% and 27% | [5]; at 33.0 µM 44% and 36% | [5]; [17] 44% and 16% | [5]; at 50.0 µM 21.2% and 56.6%
active: [2]; at 11.0 µM 70% and 73% | [2]; at 33.0 µM 73% and 82% | [2]; at 100.0 µM 87% and 89% | [4]; at 33.0 µM 78% and 88% | [4]; [17] 85% and 82% | [4]; at 100.0 µM 92% and 94%

— PubChem BioAssay (NCI)
